# Assay results taken from PubChem BioAssay (EPA / NIEHS).
# The source made the active and inactive calls. The calls were made as follows: active = hit-call score of the fitted dose curve at least 0.9, where 1 is the maximum; inactive = score below 0.9. Peptide text beside a SMILES is read from it.
# Assay: CCTE_Shafer_MEA_acute_burst_duration_mean: CCTE's Neural Acute Assay for Mean Burst Duration, Shafer Lab (AID 2284014)
# Protocol: CCTE_Shafer_MEA_acute assay is conducted using Axion Biosystems 48 well microelectrode array (MEA) plates and Maestro recording system. Each well of the MEA plate contains a grid of 16 microelectrodes embedded in the culture surface. Electrically active cells, such as neurons, can be cultured over the electrodes, and electrical activity in these cells can be recorded extracellularly. The spontaneous firing of neurons is captured from each electrode on a microsecond timescale providing both temporally and spatially precise data. […] The CCTE_Shafer_MEA_acute assay uses primary cultures of rat cortical neurons. As these cultures mature over time, neural networks develop functional activity and form cohesive networks in which electrical activity can be highly coordinated. Baseline 40-minute recordings are made on days post-plating 13 or 15, followed by a secondary 40-minute recording after chemical exposure.CCTE_Shafer_MEA_acute_burst_duration_mean is a component of the CCTE_Shafer_MEA_acute assay. It measures the average time from the first spike (action potential firing) to the last spike in a single-electrode burst (temporally-clustered group of spikes) during a recording in a microelectrode array (MEA) using Axion Biosystems Maestro 768 channel amplifier with the AxIS adaptive spike detector. The recordings before and after chemical treatment are used to calculate a percent change in the mean burst duration in each well.Data from the assay component CCTE_Shafer_MEA_acute_burst_duration_mean was analyzed into 1 assay endpoint. This assay endpoint, CCTE_Shafer_MEA_acute_burst_duration_mean, was analyzed in the negative analysis fitting direction relative to DMSO as the negative control and baseline of activity. Using a type of functional reporter, gain or loss-of-signal activity can be used to understand electrical activity.
# Spontaneous activity in the cortical cultures was recorded using an Axion Biosystems Maestro 768 channel amplifier and Axion Integrated Studios (AxIS) v1.8 (or later) software. The amplifier recorded from all channels simultaneously (gain = 1200 x; sampling rate = 12.5 kHz/channel): raw signals were filtered with a Butterworth band-pass filter (300-5000 Hz), which filters out slower local field potentials leaving only fast potentials, i.e., "spikes", arising from extracellular currents associated with action potentials (Pine 2006; Wheeler and Nam 2011). On-line spike detection of filtered signals was conducted with the AxIS adaptive spike detector, using a threshold of 8x the root mean squared (rms) noise on each channel. Any electrodes with rms noise levels greater than 5 uV were grounded (e.g., no data were recorded). Once grounded, an electrode was grounded for the duration of the experiment. All recordings were conducted at 37 C. Wells were deemed usable if on the day of the exposure >/= 10 electrodes were active (defined as >/= 5 spikes/min). On DIV 13 or 15, a minimum of three wells from one cortical culture preparation were treated with each compound (0.03-40 uM). Prior to recording baseline activity, each mwMEA plate was placed in the Maestro at 37 C and allowed to sit for 20 min while firing rates stabilized. Baseline activity (40 min) was recorded before the addition of each compound. An additional 40 min of spontaneous activity was recorded in the presence of each compound. Changes in network parameters relative to baseline were assessed following compound treatment.
SMILES,AC50,outcome
Oc1ccccc1Cc1ccccc1O,7.82 µM (active),
CCCCCCCCCCCC(=O)N(C)CC(=O)O,,inactive
CCCC(C)C(=O)OCC (stereo not drawn),,inactive
c1ccc(Nc2cccc3ccccc23)cc1,15 µM (active),
Nc1cccc(N)n1,,inactive
CC(C)C(=O)OCCc1ccccc1,,inactive
CC1(C)CC(O)CC(C)(C)N1[O],,inactive
Cc1c(C(=O)c2c[nH]n(C)c2=O)ccc(S(C)(=O)=O)c1C1=NOCC1,,inactive
CC(CCC(=O)O)(c1ccc(O)cc1)c1ccc(O)cc1,,inactive
Nc1nc(N)nc(-c2ccccc2)n1,,inactive
COC(=O)[C@H](Cc1ccccc1)NC(=O)[C@@H](N)CC(=O)O (H-Asp-Phe-OMe),,inactive
CC/C=C\CCOC(=O)c1ccccc1O,,inactive
C1CNCCN1,,inactive
